# Results published in PubChem BioAssay AID2061318 (National Center for Advancing Translational Sciences (NCATS), 2025).
# Results filed as inconclusive are left out. The source made the active and inactive calls. Calls follow the shape of the dose curve; as a rule, active = well fitted inhibition curve with a large enough effect; inconclusive = small, poorly fitted or top-dose-only effect; inactive = flat fitted curve, though single readings scatter.
# Test: Identification of antibody-drug conjugate (ADC) payloads which are substrates of ATP-binding cassette drug efflux transporters: ABCB1-HEK293-MDR-19 cell line
# Conditions: HEK293 ABCB1 (MDR-19) viability, CellTiter-Glo, 48 h
# From the text: Antibody-drug conjugates (ADCs) feature an antibody recognizing a specific protein joined to a potent toxic payload. Numerous antibody-drug conjugates have received FDA approval; however, clinical resistance arises. Resistance mechanisms include decreased expression or mutation of the antibody target, impaired payload release, or increased expression of ATP-binding cassette (ABC) efflux transporters associated with multidrug resistance. We therefore sought to characterize the interaction of ABC multidrug transporters with ADC payloads. We performed a high-throughput screen with 27 common ADC payloads using cells lines expressing ABC transporters P-glycoprotein (P-gp, encoded by ABCB1) or ABCG2 (encoded by ABCG2). Confirmatory assays were also performed using cells transfected to express P-gp, ABCG2, or MRP1 (encoded by ABCC1). Several commonly used ADC payloads were substrates of P-gp, including calicheamicin gamma1, monomethyl auristatin E, DM1, and DM4. All the pyrrolobenzodiazepines tested - SJG136, SGD-1882, SG2057, and SG3199 - were substrates of P-gp, ABCG2, and MRP1. […] These findings highlight the risk of transporter-mediated resistance with certain ADC payloads and underscore the importance of selecting payloads that evade ABC transporter recognition in future ADC development.
# HEK-293 cells were transfected with empty vector (pcDNA) or vector containing the human ABCB1 (MDR-19), ABCG2 (R-5), or ABCC1 gene (MRP1) and were maintained in EMEM with 2 mg/mL G418 added to maintain transporter expression. The HeLa derivative KB-3-1 and the P-gp overexpressing KB-8-5-11 subline were maintained in DMEM; KB-8-5-11 additionally received 100 ng/mL colchicine. H460 parental cells were obtained from the Division of Cancer Treatment and Diagnosis Tumor Repository, National Cancer Institute at Frederick, MD and were cultured in RPMI. The ABCG2 expressing subline H460 MX20 was generated by selecting H460 cells in 20 nM mitoxantrone. Media in all cases was supplemented with 10% FBS and 1% penicillin-streptomycin. We explored 27 common ADC payloads, in two orthogonal, paired cell line sets-a drug selected and transfected set for each transporter--to identify substrates of the ABC transporters P-gp and ABCG2. Compounds were sourced from Levena Biopharma (San Diego, CA), Selleck Chem (Houston, TX), ChemieTek (Indianapolis, IN), or Microsource Discovery Systems (Gaylordsville, CT). Screening was performed as previously described. Briefly, cells were plated at a density of 500 cells/well in 1536 well plates with compounds added using a 1536-head pin tool (Kalypsys, San Diego CA). Cells were incubated with cytotoxic drugs and processed with CellTiter Glo reagent (Promega, Madison, WI) to determine viability after 48 hours. P-gp substrates were identified by comparing compound activity between paired sets of low-expressing (sensitive) and over-expressing (resistant) cell lines.
row,Structure (SMILES),Potency
1,COc1cccc2c1C(=O)c1c(O)c3c(c(O)c1C2=O)C[C@@](O)(C(=O)CO)CC3OC1CC(N2CCOC(OC)C2)C(O)C(C)O1 (stereo partly specified),1.7 nM (active)
2,COc1cc2cc(c1Cl)N(C)C(=O)C[C@H](OC(=O)[C@H](C)N(C)C(=O)CCS)[C@]1(C)OC1[C@H](C)C1C[C@@](O)(NC(=O)O1)[C@H](OC)/C=C/C=C(\C)C2 (stereo partly specified),298 nM (active)
3,COc1cc2cc(C(=O)N3C[C@@H](CCl)c4c3cc(O)c3ccccc43)[nH]c2c(OC)c1OC,1.2 nM (active)
4,COc1cc2cc(c1Cl)N(C)C(=O)C[C@H](OC(=O)C(C)C)[C@]1(C)O[C@H]1[C@H](C)[C@@H]1C[C@@](O)(NC(=O)O1)[C@H](OC)C=CC=C(C)C2,14.9 nM (active)
5,CC[C@H](C)[C@@H]([C@@H](CC(=O)N1CCC[C@H]1[C@H](OC)[C@@H](C)C(=O)N[C@H](C)[C@@H](O)c1ccccc1)OC)N(C)C(=O)[C@@H](NC(=O)[C@H](C(C)C)N(C)C)C(C)C,66.6 nM (active)
6,CC[C@@]1(O)C(=O)OCc2c1cc1n(c2=O)Cc2cc3ccccc3nc2-1,13.3 nM (active)
